Reference: PubChem BioAssay (NCATS)
Results filed as inconclusive are left out. Values without a mark were called inactive. The call rests on the fitted dose curve; in most records, active means well fitted inhibition curve with a large enough effect; inconclusive means small, poorly fitted or top-dose-only effect; inactive means flat fitted curve, though single readings scatter.

biological target: Calcium and integrin-binding protein 1 (Homo sapiens) (UniProt Q99828); assay: Primary qHTS for Identification of Calcium Integrin Binding Protein 1 (CIB1) Competitor (AID 1508620); conditions: CIB1-GST / FITC-alphaIIb peptide fluorescence polarization; series mostly up to 114 µM; activity change, negative = inhibition: at the top concentration;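 further: GST tagged CIB1 binding a fluorescein labelled alphaIIb integrin peptide tracer; top concentration of the series differs between compounds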
Sequence (Q99828 whole entry, looked up): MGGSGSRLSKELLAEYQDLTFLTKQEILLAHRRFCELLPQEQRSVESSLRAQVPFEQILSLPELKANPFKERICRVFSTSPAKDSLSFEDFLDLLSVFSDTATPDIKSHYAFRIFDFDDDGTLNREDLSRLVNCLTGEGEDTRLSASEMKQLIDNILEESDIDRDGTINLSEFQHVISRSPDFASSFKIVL
Procedure, shortened: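 CIB1-GST (1 uM final) and compound incubated 15 min at room temperature before adding FITC-alphaIIb peptide tracer (100 nM final). Competition for binding read by fluorescence polarization (ex 480, em 540) after another 15 min at room temperature.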
On the % scale 0 is the no-effect control and ±100 the full control effect.

Row | SMILES | activity change, negative = inhibition
1 | COc1cccc(NC(=S)N2CCN(c3ccc4ccccc4n3)CC2)n1 | 4.67%
2 | O=C(Nc1ccc2ccccc2c1)Nc1nnc(-c2ccncc2)s1 | 1.15%
3 | COc1ccc(Nc2nc(C#N)nc(NC3CCCC3)n2)cc1 | 4.3%
4 | Cc1ccc(S(=O)(=O)N2CCN(c3nc(C#N)nc4ccccc34)CC2)cc1 | 4.07%
5 | O=C(/C=C/c1ccc(OC(F)(F)F)cc1)Nc1cccc([S+](=O)([O-])Nc2ccccc2F)c1 | 7.8%
6 | NC(=O)C1CCN(c2nc(-c3ccc(Br)cc3)cs2)CC1 | 2.98% [at 384 µM]
7 | Cc1cccc(OC2=NS(=O)(=O)c3ccccc32)c1 | 2.73%
8 | CCSC1=NS(=O)(=O)c2ccccc21 | -1.58%
9 | Cc1cccc(C(=O)NCC(=O)OC(C(=O)Nc2cc(C(F)(F)F)ccc2Cl)c2ccccc2)c1 (stereo not given) | 1.26%
10 | Cc1cc(C)n2ncc(C(=O)Nc3ccccc3)c2n1 | -2.33%
11 | O=C(CCc1ccccc1)Nc1ncnc2c1C(c1ccccc1)c1c(ccc3ccccc13)O2 (stereo not given) | 0.23%
12 | Cc1ccnc(NC(=S)N2CCN(c3ccc(C(F)(F)F)cc3[N+](=O)[O-])CC2)c1 | -9.39%
13 | Cc1ccc2nc3sc(C(=O)N4CCOCC4)cc3cc2c1 | -2.35%
14 | CC1=C(C(=O)Nc2ccccc2C)C(c2ccccc2Br)N=C(Nc2nc3ccccc3o2)N1 (stereo not given) | -0.382%
15 | N#Cc1c(-c2ccc(OCCOCCOCCN)cc2)no[n+]1[O-] | -8.41%
16 | O=C(Nc1ccc(F)c(C(F)(F)F)c1)Nc1cccc(-c2ccncc2)n1 | 6.89%
17 | CC(C)(C)OC(=O)N1CCN(c2ccc(NCc3ccc(-c4cccc([N+](=O)[O-])c4)o3)cc2)CC1 | -3.14%
18 | Cc1csc(CN(C)c2ncnc3ccc(-c4ccc5c(c4)OCO5)cc23)n1 | -1.61%
19 | Oc1ccc(CNc2nccc3ccccc23)c2cccnc12 | 0.4%
20 | CN1CCc2sc(NC(=O)Cc3ccccc3)c(C(=O)Nc3ccc(Cl)cc3)c2C1 | 2.33%

Row | SMILES | activity change, negative = inhibition
21 | Cc1cc2c(s1)c1cnn(Cc3cccc(C(F)(F)F)c3F)c(=O)c1n2C | -1.74%
22 | Cc1c(P(=S)(c2ccccc2)c2ccccc2)[n+]2ccccc2n1CCCCCc1ccccc1 | -9.46%
23 | O=C1CCc2cc(S(=O)(=O)Nc3ccc(Cl)cc3)ccc2N1 | -1.62%
24 | O=[S+]([O-])(Nc1ccc(N2CCNCC2)cc1)c1ccc(NCc2cccc(Cl)c2O)cc1 | -17.2%
25 | Cn1cncc1CNc1ncnc2ccc(-c3ccc4c(c3)OCO4)cc12 | -12.2%
26 | COc1cccc(CNc2ccc([S+](=O)([O-])Nc3ccccc3)cc2)c1Cl | 6.76%
27 | Fc1cccc(CSc2nc3ncc(Br)cc3[nH]2)c1 | 1.75%
28 | O=C(CCCCSc1nnc(-c2cccc3ccccc23)o1)Oc1ccc(F)cc1 | 6.14%
29 | Cc1nnc(-c2cnn(C)c2)n1CCCn1ccnc1 | -2.87%
30 | Nc1ccc2c(c1)S(=O)(=O)NC2=O | -7.25%
31 | Cc1cc2c(s1)c1cnn(Cc3cccc(Br)c3)c(=O)c1n2C | 9.57%
32 | N#Cc1ncc(C(=O)OCC(=O)NC2C3CC4CC(C3)CC2C4)cn1 (stereo not given) | -3%
33 | COc1ccc(NC(=O)C2=C(C)NC(Nc3nc4ccccc4o3)=NC2c2ccccc2Br)cc1 (stereo not given) | 0.993%
34 | CCC(=O)NC(c1cc(Cl)c2ccccc2c1O)C1CC1 (stereo not given) | 1.07%
35 | Cc1cc(N[S+](=O)([O-])c2cc3c(cc2Cl)CCC(=O)N3)ccc1Cl | -11.9%
36 | Cc1cccc(CNc2ccnc(-c3ccc(C(F)(F)F)cc3)n2)c1 | 2.56%
37 | O=C(O)c1cc(Br)c(O)c2ncccc12 | -11.2%
38 | O=[S+]([O-])(c1cc2ccccc2o1)N1CCN([S+](=O)([O-])c2c(F)cccc2F)CC1 | 0.977%
39 | O=C(CN1C(=O)N/C(=C\c2cccn2-c2cccc(C(=O)O)c2)C1=O)Nc1cccc(F)c1 | -9%
40 | Fc1ccccc1-c1ccc(Nc2nc(-c3ccncc3)nc3ccccc23)cc1F | 8.17%
